Screens deposited in PubChem by National Center for Advancing Translational Sciences (NCATS).
ALDH1A1 block: inhibitors of human aldehyde dehydrogenase 1A1. Purified ALDH1A1, NADH fluorescence, propionaldehyde substrate. Potency, µM (highest dose often 75.3 µM), usual class: inhibitors. 220,000 tested, 7.3% active
HTT cytoprotect: protects HTT-Q103 PC12 cells, measured by ATP. AID 1471. PC12 HTT-Q103 induced, cytoprotection, ATP luminescence, 40 h. 230,000 tested, 0.14% active. Potency, µM (highest dose often 56.4 µM), hits mostly activators; active = well fitted curve in the direction sought with a large enough effect; inconclusive = small, poorly fitted or top-dose-only effect, or another doubt; inactive = no such curve, though single readings can be large; an effect the other way counts as inactive or inconclusive; note: nearly all actives have a fitted effect of over 45% in size
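Compounds were screened for protection of PC12 cells against cell death after tebufenozide induction (100 nM final) of mutant Huntingtin exon 1 (Q103) fused to GFP.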
HPGD block: inhibitors of human 15-hydroxyprostaglandin dehydrogenase (HPGD) | purified HPGD, NADH fluorescence kinetic, PGE2 substrate | Potency, µM, usual class: inhibitors | 150,000 tested, 4.3% active
Target sequence (P15428 whole entry, looked up): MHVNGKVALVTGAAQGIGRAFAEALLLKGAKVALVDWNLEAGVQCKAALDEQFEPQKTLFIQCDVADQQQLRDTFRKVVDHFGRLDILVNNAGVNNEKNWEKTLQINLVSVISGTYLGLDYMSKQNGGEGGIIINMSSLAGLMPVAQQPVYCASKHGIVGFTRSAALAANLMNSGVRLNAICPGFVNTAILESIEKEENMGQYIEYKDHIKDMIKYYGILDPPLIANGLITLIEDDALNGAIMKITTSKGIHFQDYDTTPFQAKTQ
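NADH formation kinetics: reaction with 30 uM PGE2 and 1 mM NAD+ (final), 20 nM enzyme, Tris-HCl pH 8 with Tween 20, after 15 min compound preincubation at room temperature. Fluorescence change, last versus first of five reads.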
JMJD2E inh: inhibitors of human JMJD2E histone demethylase; Potency, µM (doses to about 57.1 µM), usual class: inhibitors; JMJD2E catalytic domain, FDH-coupled NADH fluorescence (FDH is formaldehyde dehydrogenase); 230,000 tested, 1.6% active; note: nearly all actives have a fitted effect of over 50% in size
Target sequence (B2RXH2 1-337 limits assumed): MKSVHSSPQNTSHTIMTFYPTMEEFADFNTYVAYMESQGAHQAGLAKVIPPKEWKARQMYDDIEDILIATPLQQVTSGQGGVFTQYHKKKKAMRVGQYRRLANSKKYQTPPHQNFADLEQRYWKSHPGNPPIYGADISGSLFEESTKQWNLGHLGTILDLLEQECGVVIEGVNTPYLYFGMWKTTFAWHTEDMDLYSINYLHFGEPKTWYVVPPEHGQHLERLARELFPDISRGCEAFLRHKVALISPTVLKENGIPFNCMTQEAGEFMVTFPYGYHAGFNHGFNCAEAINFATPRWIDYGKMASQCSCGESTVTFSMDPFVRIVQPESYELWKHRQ
CBFb-RUNX1 inh: inhibitors of human CBF-beta and RUNX1 interaction; 230,000 tested, under 10 active; Potency, µM (highest dose often 59.8 µM), most hits filed as inhibitors; AID 1477; AlphaScreen CBFb-His/RUNX1-biotin binding, biochemical; Q01196+Q13951; active = well fitted curve in the direction sought with a large enough effect; inconclusive = small, poorly fitted or top-dose-only effect, or another doubt; inactive = no such curve, though single readings can be large; an effect the other way counts as inactive or inconclusive
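Read-out: AlphaScreen. Format: His-CBF-beta with biotinylated RUNX1 (30 nM each) preincubated 20 min, compound 15 min, Ni-chelate plus streptavidin beads 90 min; room temperature throughout.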
HTT aggregate: inhibitors of mutant huntingtin aggregate formation in PC12 cells. AID 1688. Potency, µM (top dose mostly 46.1 µM), actives largely listed as inhibitors. 220,000 tested, 1.1% active. PC12 HttQ103-GFP aggregates, Acumen cytometry, 40 h; active = well fitted curve in the direction sought with a large enough effect; inconclusive = small, poorly fitted or top-dose-only effect, or another doubt; inactive = no such curve, though single readings can be large; an effect the other way counts as inactive or inconclusive; note: nearly all actives have a fitted effect of over 60% in size
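Quantitative HTS on tebufenozide-induced (100 nM) PC12 cells stably expressing polyQ103 Huntingtin exon 1–GFP. Reduction of bright GFP aggregates, detected by laser scanning cytometry after lysis, identified actives across the titration.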
Large screens that a line does not name were inactive; ! = not confirmed by another sample. A selection: hits, their analogues and other compounds. The true share with any hit is near 9.8%. Unless noted, calls come from the whole dose curve; as a rule, active = well fitted inhibition curve with a large enough effect (not every such curve was filed as active); inconclusive = small, poorly fitted or top-dose-only effect, or another doubt; inactive = no such curve, though single readings can be large or run the other way.

CN(C)C=Nc1ccccc1C1C=NNC1=O (configuration not stated)	none (no result: ALDH1A1 block, HPGD block)
O=c1[nH][nH]c(=O)n1-c1ccccc1	none (no result: HPGD block)
COC(=O)CN1C(=O)C(O)(CC(=O)c2ccc(C)o2)c2ccccc21 (configuration not stated)	ALDH1A1 block 7.9µM
COc1ccc(C2c3[nH]c4ccccc4c3CCN2C(=O)c2ccc(=O)n(C)n2)c(F)c1 (configuration not stated)	JMJD2E inh inconclusive (no result: HPGD block)
COc1cccc(C(=O)COc2ccc3c(C)c(Cc4ccccc4)c(=O)oc3c2)c1	ALDH1A1 block 0.63µM
O=C(Nc1ccc(F)cc1)C1=CC(=O)N2CCN=C2S1	ALDH1A1 block 16µM (no result: HPGD block)
COc1cccc(C2CC(C(F)(F)F)n3ncc(C(=O)NCC4CCCO4)c3N2)c1 (configuration not stated)	HPGD block 14µM
CC(=O)N1CCc2cc(C(=O)CN3CCCCC3)ccc21	ALDH1A1 block 22µM, HPGD block 16µM, JMJD2E inh inconclusive
CCSc1nc(N2CCOCC2)c2c(c1C#N)CCCC2	ALDH1A1 block 22µM, JMJD2E inh inconclusive, HTT aggregate inconclusive (no result: HPGD block)
CC1(C)CC(=O)C2=C(C1)OC(N)=C(C#N)C21C(=O)N2CCCc3cccc1c32 (configuration not stated)	ALDH1A1 block 7.1µM
O=C(O)c1ccccc1C(=O)Nc1n[nH]c(=S)s1	ALDH1A1 block 6.3µM, HPGD block 8.9µM, JMJD2E inh 4µM
CN(Cc1nc(-c2cccnc2)no1)S(=O)(=O)c1ccccc1	ALDH1A1 block inconclusive
CCOC(=O)c1ccc(-c2c(C(=O)OCC)oc3cc(O)c(CC)cc3c2=O)o1	ALDH1A1 block 10µM, JMJD2E inh inconclusive, HTT aggregate 5.6µM
CCOC(=O)CSc1nc2ccc(NC(=O)CSc3nnnn3Cc3ccccc3)cc2s1	ALDH1A1 block 14µM, HTT aggregate inconclusive
O=c1cc(-c2ccccc2Cl)oc2ccc([N+](=O)[O-])c(O)c12	HTT cytoprotect inconclusive, HPGD block 11µM, JMJD2E inh inconclusive, HTT aggregate inconclusive
CCOC(=O)Cn1nnnc1C(C(C)C)N(Cc1cc2c(C)cc(C)cc2[nH]c1=O)C1CCCC1 (configuration not stated)	ALDH1A1 block 3.5µM
N#C/C(=C\c1coc2ccccc2c1=O)C(N)=S	ALDH1A1 block 32µM, JMJD2E inh inconclusive (no result: HPGD block)
CCCn1nnnc1SCC(=O)NCc1ccc2c(c1)OCO2	ALDH1A1 block inconclusive, HTT aggregate 0.016µM
Cn1c(=O)c2c(nc(NCc3cccnc3)n2Cc2ccc(Cl)cc2)n(C)c1=O	ALDH1A1 block inconclusive
COc1ccccc1C(=O)N/C(=C/c1ccc(Br)cc1)C(=O)N1CCCC1	ALDH1A1 block inconclusive (no result: HPGD block)
CCOC(=O)C1(CC2CC2)CCN(Cc2cnc(-c3ccc(OC)cc3)nc2)CC1	none (no result: HPGD block)
Cc1ccc(-n2c(N)c(-c3nc4ccccc4n3C)sc2=S)cc1	ALDH1A1 block 3.55µM, HPGD block 6.31µM
c1ccc(Oc2cccc(CN3CCOCC3)c2)cc1	ALDH1A1 block inconclusive, HPGD block 25µM, JMJD2E inh inconclusive, HTT aggregate inconclusive
O=C(CC1S/C(=N/N=C/c2cccs2)NC1=O)Nc1ccccc1F (configuration not stated)	none (no result: HTT cytoprotect, HPGD block)
COC(=O)c1ccc(NC(=O)CN(Cc2ccc(Cl)cc2)S(C)(=O)=O)cc1	none
CCc1nc(NC(=O)NS(=O)(=O)c2ccccc2C(=O)OC)nc(OC)n1	none (no result: HPGD block)
Cc1cc2cc(C)c(SCC(=O)NCc3ccco3)nc2cc1C	none (no result: HPGD block)
Cc1c(C(=O)N2CCN(Cc3ccccc3)CC2)sc2ncnc(N3CCOCC3)c12	ALDH1A1 block 25µM, JMJD2E inh inconclusive
CC1=CCC(C(=O)O)(C(=O)N/N=C/c2cccs2)C(c2ccc([N+](=O)[O-])cc2)C1 (configuration not stated)	none
Cc1ccc(SCC(=O)Nc2ccc(N3CCN(C)CC3)c(F)c2)c(C)c1	none (no result: HPGD block)
O=C(CSc1nnnn1C1CCCCC1)Nc1cccc(NC(=O)c2ccco2)c1	ALDH1A1 block 28.2µM
CCOC(=O)c1ccc(N2C(=O)CC(N(Cc3ccc4c(c3)OCO4)C(=O)Nc3ccccc3)C2=O)cc1 (configuration not stated)	ALDH1A1 block 12.6µM
O=C(NCCCN1CCOCC1)c1ccc(NC(=O)C2COc3ccccc3O2)cc1 (configuration not stated)	none (no result: HPGD block)
COc1ccc(OCCSc2nnc(Cc3cccc4ccccc34)n2N)cc1	ALDH1A1 block inconclusive, HPGD block 22µM
CCCN1C(=O)SC(CC(=O)Nc2ccccc2C)C1=O (configuration not stated)	ALDH1A1 block 10µM
Cc1ccc(NS(=O)(=O)c2cccc(C(=O)NCCc3c[nH]c4ccccc34)c2)c(C)c1	ALDH1A1 block inconclusive, HTT aggregate inconclusive (no result: HPGD block)
Cc1cccc(N/C=C(\[N+](=O)[O-])S(=O)(=O)c2ccccc2)c1C	ALDH1A1 block 25.1µM, JMJD2E inh inconclusive (no result: HPGD block)
COc1ccc2c(c1)C(=O)N(c1ccc(C)cc1C)C(=O)C2	ALDH1A1 block inconclusive, HPGD block inconclusive (no result: HTT cytoprotect)
Cc1ccc(/C=C/C(=O)N2CCCC(C)C2)cc1 (configuration not stated)	ALDH1A1 block inconclusive, HPGD block 1.6µM (no result: HTT cytoprotect)
CCCCCOP(=O)(OCCCCC)C1(NS(=O)(=O)c2ccccc2)C=CC(=O)c2ccccc21 (configuration not stated)	none (no result: HPGD block)
NNC(=O)c1nc(Cl)c(Cl)c(N)c1Cl	none (no result: ALDH1A1 block, HPGD block)
Cc1ccc(-c2cccc(CN3CCN(C4CCN(C(C)C)CC4)C(CCO)C3)c2)o1 (configuration not stated)	ALDH1A1 block inconclusive, JMJD2E inh inconclusive (no result: HPGD block)
O=C(NCc1ccccc1)c1ccc(Br)cc1Br	HPGD block 3.5µM
Cn1c(Cn2nnc3ccccc32)nnc1SCC(=O)N1c2ccccc2CCc2ccccc21	ALDH1A1 block 8.9µM
O=C(CSc1nncc2ccccc12)N1CCCCC1	ALDH1A1 block 10µM (no result: HPGD block)
O=c1c(Cl)c(NCC2CCCO2)cnn1C12CC3CC(CC(C3)C1)C2 (configuration not stated)	ALDH1A1 block 18µM (no result: HPGD block)
O=C(/C=C/c1ccc(Br)cc1)NC(=O)c1ccccc1O	none (no result: HPGD block)
COc1ccc(C(=O)N(C)C2CCN(C)CC2)cc1S(=O)(=O)Nc1cc(Cl)ccc1Cl	none (no result: HPGD block)
C/C(=N/NC(=O)CSc1nc2ccccc2n1C)c1ccc(O)cc1	ALDH1A1 block 12.6µM (no result: HPGD block)
CCn1c(C)nc([N+](=O)[O-])c1Sc1ccc(F)cc1	ALDH1A1 block inconclusive (no result: HTT cytoprotect)
Cc1onc(-c2c(F)cccc2Cl)c1C(=O)OCC(=O)NC(c1ccccc1)c1ccccc1	ALDH1A1 block inconclusive
